# Test results reported in article PMC8384837, “Expanding the binding specificity for RNA recognition by a PUF domain”.
# Positions count from the first letter of the chain named.
# Key:
# Test in all cases: yeast three-hybrid, YBZ-1, SC-Leu-His + 0.5 mM 3-AT, 4 days
# Conditions in all cases: tags: N-Gal4 AD-HA kept; label: inside an RPR1-promoter hybrid RNA with tandem MS2 sites; ssRNA
# PUM1 PUF domain R4-RHG = PUM1 PUF domain R4-RHG (Homo sapiens, UniProt Q14671 828-1176, N971R;Q975G)
# Summary of the method: (§1)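 The interaction score is the logarithmic change in variant frequency from input to selection. It uses log2, with a pseudocount of 1 for absent variants, and frequencies came from PCR-amplified, Illumina-sequenced repeat regions. The libraries were Pumilio-1 PUF domains randomized at the three base-contacting residues per repeat, co-expressed with matching RNA elements in strain YBZ-1 (LexA–MS2 coat fusion, HIS3 reporter). Plating lasted four days on SC-Leu (input) or SC-Leu-His + 0.5 mM 3-AT (selection).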
# PUM1 PUF domain R4-VPQ = PUM1 PUF domain R4-VPQ (Homo sapiens, UniProt Q14671 828-1176, N971V;H972P)
# Summary of the method: as §1
# PUM1 PUF domain R6-VFQ = biological target: T1, PUM1 PUF domain R6-VFQ (Homo sapiens, UniProt Q14671 828-1176, N1043V;Y1044F)
# T1 sequence: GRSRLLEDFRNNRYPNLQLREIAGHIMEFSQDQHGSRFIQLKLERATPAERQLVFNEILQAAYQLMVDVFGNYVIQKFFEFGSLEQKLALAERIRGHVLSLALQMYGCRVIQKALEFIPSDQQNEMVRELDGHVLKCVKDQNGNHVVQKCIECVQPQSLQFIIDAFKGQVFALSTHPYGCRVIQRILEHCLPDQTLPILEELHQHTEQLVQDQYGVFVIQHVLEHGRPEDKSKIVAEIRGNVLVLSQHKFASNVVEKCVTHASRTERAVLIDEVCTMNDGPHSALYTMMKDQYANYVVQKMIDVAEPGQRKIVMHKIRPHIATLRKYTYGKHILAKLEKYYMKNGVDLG
# Summary of the method: as §1
# PUM1 PUF domain R8-RWK = PUM1 PUF domain R8-RWK (Homo sapiens, UniProt Q14671 828-1176, N1122R;Y1123W;Q1126K)
# Summary of the method: as §1
# PUM1 PUF domain R6-CHR = biological target: T2, PUM1 PUF domain R6-CHR (Homo sapiens, UniProt Q14671 828-1176, N1043C;Y1044H;Q1047R)
# T2 sequence: T1 sequence with V216C, F217H, Q220R
# Summary of the method: as §1
# PUM1 PUF domain R8-RFH = PUM1 PUF domain R8-RFH (Homo sapiens, UniProt Q14671 828-1176, N1122R;Y1123F;Q1126H)
# Summary of the method: as §1
# PUM1 PUF domain R5-MYS = PUM1 PUF domain R5-MYS (Homo sapiens, UniProt Q14671 828-1176, C1007M;R1008Y;Q1011S)
# Summary of the method: as §1
# PUM1 PUF domain R5-TRG = PUM1 PUF domain R5-TRG (Homo sapiens, UniProt Q14671 828-1176, C1007T;Q1011G)
# Summary of the method: as §1
# PUM1 PUF domain R5-GLW = PUM1 PUF domain R5-GLW (Homo sapiens, UniProt Q14671 828-1176, C1007G;R1008L;Q1011W)
# Summary of the method: as §1
# PUM1 PUF domain R5-RRS = PUM1 PUF domain R5-RRS (Homo sapiens, UniProt Q14671 828-1176, C1007R;Q1011S)
# Chain of PUM1 PUF domain R5-RRS (Q14671 828-1176 C1007R/Q1011S): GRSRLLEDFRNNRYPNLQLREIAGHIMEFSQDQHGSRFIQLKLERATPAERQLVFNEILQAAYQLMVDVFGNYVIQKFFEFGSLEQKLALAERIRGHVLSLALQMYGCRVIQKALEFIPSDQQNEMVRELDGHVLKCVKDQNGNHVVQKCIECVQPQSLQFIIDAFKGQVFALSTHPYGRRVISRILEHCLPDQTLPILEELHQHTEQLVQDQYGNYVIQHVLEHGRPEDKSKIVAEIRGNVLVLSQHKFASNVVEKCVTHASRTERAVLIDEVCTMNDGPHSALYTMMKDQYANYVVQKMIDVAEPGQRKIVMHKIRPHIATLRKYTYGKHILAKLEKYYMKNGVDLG
# Summary of the method: as §1
# PUM1 PUF domain R4-VSL = PUM1 PUF domain R4-VSL (Homo sapiens, UniProt Q14671 828-1176, N971V;H972S;Q975L)
# Summary of the method: as §1
# PUM1 PUF domain R6-LWQ = biological target: T3, PUM1 PUF domain R6-LWQ (Homo sapiens, UniProt Q14671 828-1176, N1043L;Y1044W)
# T3 sequence: T1 sequence with V216L, F217W
# Summary of the method: as §1
# PUM1 PUF domain R8-RFP = PUM1 PUF domain R8-RFP (Homo sapiens, UniProt Q14671 828-1176, N1122R;Y1123F;Q1126P)
# Summary of the method: as §1
# PUM1 PUF domain R3-RTW = PUM1 PUF domain R3-RTW (Homo sapiens, UniProt Q14671 828-1176, C935R;R936T;Q939W)
# Summary of the method: as §1
# PUM1 PUF domain R5-GQW = PUM1 PUF domain R5-GQW (Homo sapiens, UniProt Q14671 828-1176, C1007G;R1008Q;Q1011W)
# Summary of the method: as §1
# PUM1 PUF domain R5-RGW = PUM1 PUF domain R5-RGW (Homo sapiens, UniProt Q14671 828-1176, C1007R;R1008G;Q1011W)
# Summary of the method: as §1
# PUM1 PUF domain R5-KGD = PUM1 PUF domain R5-KGD (Homo sapiens, UniProt Q14671 828-1176, C1007K;R1008G;Q1011D)
# Summary of the method: as §1
# PUM1 PUF domain R5-HKE = PUM1 PUF domain R5-HKE (Homo sapiens, UniProt Q14671 828-1176, C1007H;R1008K;Q1011E)
# Summary of the method: as §1
# PUM1 PUF domain R2-DWE = PUM1 PUF domain R2-DWE (Homo sapiens, UniProt Q14671 828-1176, N899D;Y900W;Q903E)
# Summary of the method: as §1
# PUM1 PUF domain R1-KSN = PUM1 PUF domain R1-KSN (Homo sapiens, UniProt Q14671 828-1176, S863K;R864S;Q867N)
# Summary of the method: as §1
sequence,measurement,setting,value
GGCUAGAACUAGUGGAUCCCCCGGCGCCCGGCGGCUCGAGCCCGGGUAAGUGUAUAUAGUCUGCAUGCCGCCGGGCGCCAUGCCUGCAGGUCGACUCUAGAAAACAUG,binding signal,PUM1 PUF domain R4-RHG,4.05 log2 enrichment (interaction score)
same,binding signal,PUM1 PUF domain R4-VPQ,2.78 log2 enrichment (interaction score)
GGCUAGAACUAGUGGAUCCCCCGGCGCCCGGCGGCUCGAGCCCGGGUAAGUGAAAAUAGUCUGCAUGCCGCCGGGCGCCAUGCCUGCAGGUCGACUCUAGAAAACAUG,binding signal,PUM1 PUF domain R6-VFQ,8.19 log2 enrichment (interaction score)
GGCUAGAACUAGUGGAUCCCCCGGCGCCCGGCGGCUCGAGCCCGGGUAAGUGUAAAUAGUCUGCAUGCCGCCGGGCGCCAUGCCUGCAGGUCGACUCUAGAAAACAUG,binding signal,PUM1 PUF domain R8-RWK,6.43 log2 enrichment (interaction score)
same,binding signal,PUM1 PUF domain R6-CHR,3.81 log2 enrichment (interaction score)
same,binding signal,PUM1 PUF domain R8-RFH,4.43 log2 enrichment (interaction score)
same,binding signal,PUM1 PUF domain R4-RHG,2.69 log2 enrichment (interaction score)
same,binding signal,PUM1 PUF domain R5-MYS,2.4 log2 enrichment (interaction score)
same,binding signal,PUM1 PUF domain R5-TRG,2.68 log2 enrichment (interaction score)
same,binding signal,PUM1 PUF domain R5-GLW,2.11 log2 enrichment (interaction score)
same,binding signal,PUM1 PUF domain R5-RRS,2.42 log2 enrichment (interaction score)
same,binding signal,PUM1 PUF domain R4-VSL,2.71 log2 enrichment (interaction score)
same,binding signal,PUM1 PUF domain R6-VFQ,3.65 log2 enrichment (interaction score)
same,binding signal,PUM1 PUF domain R6-LWQ,5.83 log2 enrichment (interaction score)
GGCUAGAACUAGUGGAUCCCCCGGCGCCCGGCGGCUCGAGCCCGGGUAAGCGUAAAUAGUCUGCAUGCCGCCGGGCGCCAUGCCUGCAGGUCGACUCUAGAAAACAUG,binding signal,PUM1 PUF domain R8-RWK,6.98 log2 enrichment (interaction score)
same,binding signal,PUM1 PUF domain R8-RFH,4.72 log2 enrichment (interaction score)
same,binding signal,PUM1 PUF domain R8-RFP,5.8 log2 enrichment (interaction score)
GGCUAGAACUAGUGGAUCCCCCGGCGCCCGGCGGCUCGAGCCCGGGUAAGUGUAAUUAGUCUGCAUGCCGCCGGGCGCCAUGCCUGCAGGUCGACUCUAGAAAACAUG,binding signal,PUM1 PUF domain R3-RTW,2.38 log2 enrichment (interaction score)
GGCUAGAACUAGUGGAUCCCCCGGCGCCCGGCGGCUCGAGCCCGGGUAAGUGUGAAUAGUCUGCAUGCCGCCGGGCGCCAUGCCUGCAGGUCGACUCUAGAAAACAUG,binding signal,PUM1 PUF domain R5-RRS,1.53 log2 enrichment (interaction score)
GGCUAGAACUAGUGGAUCCCCCGGCGCCCGGCGGCUCGAGCCCGGGUAAGUGUUAAUAGUCUGCAUGCCGCCGGGCGCCAUGCCUGCAGGUCGACUCUAGAAAACAUG,binding signal,PUM1 PUF domain R5-GQW,2.77 log2 enrichment (interaction score)
same,binding signal,PUM1 PUF domain R5-MYS,3.54 log2 enrichment (interaction score)
same,binding signal,PUM1 PUF domain R5-TRG,2.97 log2 enrichment (interaction score)
same,binding signal,PUM1 PUF domain R5-GLW,1.6 log2 enrichment (interaction score)
same,binding signal,PUM1 PUF domain R5-RRS,4.6 log2 enrichment (interaction score)
GGCUAGAACUAGUGGAUCCCCCGGCGCCCGGCGGCUCGAGCCCGGGUAAGUGUCAAUAGUCUGCAUGCCGCCGGGCGCCAUGCCUGCAGGUCGACUCUAGAAAACAUG,binding signal,PUM1 PUF domain R5-RGW,2.31 log2 enrichment (interaction score)
same,binding signal,PUM1 PUF domain R5-KGD,3.76 log2 enrichment (interaction score)
same,binding signal,PUM1 PUF domain R5-HKE,3.67 log2 enrichment (interaction score)
same,binding signal,PUM1 PUF domain R5-RRS,4.44 log2 enrichment (interaction score)
GGCUAGAACUAGUGGAUCCCCCGGCGCCCGGCGGCUCGAGCCCGGGUAAGUGUAAAGAGUCUGCAUGCCGCCGGGCGCCAUGCCUGCAGGUCGACUCUAGAAAACAUG,binding signal,PUM1 PUF domain R2-DWE,9.59 log2 enrichment (interaction score)
GGCUAGAACUAGUGGAUCCCCCGGCGCCCGGCGGCUCGAGCCCGGGUAAGUGUACAUAGUCUGCAUGCCGCCGGGCGCCAUGCCUGCAGGUCGACUCUAGAAAACAUG,binding signal,PUM1 PUF domain R4-RHG,4.02 log2 enrichment (interaction score)
GGCUAGAACUAGUGGAUCCCCCGGCGCCCGGCGGCUCGAGCCCGGGUAAGUGUAAAUCGUCUGCAUGCCGCCGGGCGCCAUGCCUGCAGGUCGACUCUAGAAAACAUG,binding signal,PUM1 PUF domain R1-KSN,4.24 log2 enrichment (interaction score)
